High-throughput results from PubChem BioAssay.
tim10-1 inh: growth inhibitors of tim10-1 mutant yeast, primary screen, luminescence, uHTS; S. cerevisiae tim10-1 ts strain growth, BacTiter-Glo, 24 h; inhibition, % at 20 µM; hit rate 2.2% among 330,000; AID 463190, 2010;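 active = inhibition of at least 40%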;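 also: mutant grown at 25 °C; 0% = DMSO wells with yeast and 100% = wells holding no yeast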
NALP1 inh: NALP1 inflammasome inhibitors in reconstituted yeast, colorimetric, S. cerevisiae, triplicate retest | S. cerevisiae NALP1/ASC/caspase-1 growth, X-gal OD620, 72 h | inhibition, % at 10 µM | hit rate 0.61% among 280,000; in the data active = inhibition mostly above about 24%, no sharp cut-off; inactive = mostly below about 32%
NLRP3 yeast inh: NALP3 inflammasome inhibitors in reconstituted yeast, primary screen, luminescence, uHTS. AID 2825, 2010. inhibition, % at 10 µM. Yeast reconstituted NLRP3/ASC/caspase-1, beta-gal luminescence, 24 h. hit rate 0.39% among 330,000;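 active = inhibition of 50% or more; inactive = inhibition below 50%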;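 also: plate controls were induced DMSO wells for no effect and uninduced yeast grown without galactose for full effect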
TIM10 inh: growth inhibitors of isogenic TIM10 control yeast, primary screen, counter-screen for tim10-1 yeast inhibitor project, luminescence, uHTS. inhibition, % at 10 µM. S. cerevisiae TIM10 strain growth, BacTiter-Glo luminescence, 24 h. hit rate 1.4% among 330,000;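 active = inhibition of 40% or more at the single tested concentration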;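 also: wild-type TIM10 isogenic control strain grown at permissive 25 °C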
tim23-1 inh: growth inhibitors of tim23-1 mutant yeast, primary screen, luminescence, uHTS; AID 463212, 2010; S. cerevisiae tim23-1 growth, BacTiter-Glo luminescence, 24 h; hit rate 1.3% among 330,000; inhibition, % at 20 µM;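 active = growth inhibition of the mutant yeast at or above 50%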;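 also: temperature-sensitive mutant grown at 25 °C; plate controls were DMSO-treated mutant yeast for no effect and medium wells lacking yeast for full effect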
tim10-1 confirm: growth inhibitors of tim10-1 mutant yeast, confirmation, single concentration, luminescence, S. cerevisiae. shares compounds with tim10-1 inh. S. cerevisiae tim10-1 ts strain growth, BacTiter-Glo, 24 h. inhibition, % at 20 µM. hit rate 56% among 7,400;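 active = inhibition of yeast growth at or above a set limit in either of two repeat tests at 20 µM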;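 also: tim10-1 mutant grown at permissive 25 °C to find synthetic lethal compounds; 0% = DMSO yeast wells and 100% = medium wells without yeast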
TIM10 conf: growth inhibitors of wild-type TIM10 yeast, confirmation, counter-screen for tim10-1 synthetic lethality project, single concentration, luminescence, S. cerevisiae; hit rate 63% among 4,600; S. cerevisiae tim10 strain growth, BacTiter-Glo luminescence, 24 h; inhibition, % at 10 µM; shares compounds with TIM10 inh;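 active = inhibition of yeast growth at or above a set limit in either of two replicates at 10 µM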;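 also: this counterscreen used the strain with wild-type TIM10; 0% = yeast with DMSO and 100% = medium wells lacking yeast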
tim23-1 confirm: tim23-1 mutant yeast growth inhibitors, confirmation, luminescence, single concentration; hit rate 83% among 4,400; shares compounds with tim23-1 inh; S. cerevisiae tim23-1 growth, BacTiter-Glo luminescence, 24 h; inhibition, % at 20 µM; AID 463218, 2010;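 active = inhibition above about 39% in either of two replicate wells at 20 µM, limit read from the data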;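 also: temperature-sensitive tim23-1 mutant grown at 25 °C; 0% = DMSO wells with yeast and 100% = medium wells without yeast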
An asterisk follows results filed as active; · = no result given. Only some compounds are listed: those with a hit (about 4% of all), similar ones and a draw of the others.

SMILES	tim10-1 inh	NALP1 inh	NLRP3 yeast inh	TIM10 inh	tim23-1 inh	tim10-1 confirm	TIM10 conf	tim23-1 confirm
CCN1/C(=C/c2ccc3cc(C)ccc3[n+]2CC)Sc2ccc3sccc3c21	46*	·	39	68*	60*	45*	74*	69*
Cc1ccc(S(=O)(=O)c2c(C)nn(C(C)(C)C)c2OC(=O)C(C)(C)C)cc1	32	-6	-1	8	39	·	·	·
Fc1nc(F)c(F)c(NCCCNc2c(F)c(F)nc(F)c2F)c1F	54*	2	25	55*	66*	76*	45*	81*
CCc1cccc2c1NC(=O)C21N2CCCC2C(C(=O)c2ccc3ccccc3c2)C12C(=O)Nc1ccccc12 (centres undefined)	65*	21	20	69*	51*	70*	71*	61*
O=S(=O)(N/N=C/c1ccc2c(c1)OCO2)c1ccc(Br)cc1	20	12	-26	15	37	·	·	·
c1ccc(Oc2ccc(-c3ccn[nH]3)cc2)cc1	28	13	16	27	29	·	·	·
O=C(Nc1ccccc1N1CCOCC1)c1ccc([N+](=O)[O-])o1	80*	10	13	90*	70*	80*	94*	71*
O=[N+]([O-])c1ccc(N/N=C/C=C/c2ccco2)cc1	20	·	35	18	38	·	·	·
CC(C)CCNC(=O)CCCOc1ccccc1	-5	2	2	-7	9	·	·	·
Cc1ccc(C)c(N2CCN(C(=O)C3CCN(c4nc(C)cc(C)n4)CC3)CC2)c1	27	15	7	38	39	·	·	·
O=C(NC(=S)NCCc1ccccc1)c1ccco1	42*	-9	-6	48*	56*	26	-15	48*
CCCC(=O)Nc1ccc(Sc2ccc([N+](=O)[O-])cc2)cc1	42*	32	30	55*	51*	25	41*	43*
C=CCC1CCCC(=O)N2CC[C@H](O)C12 (some centres undefined)	2	26	0	-7	2	·	·	·
COc1cc2c(cc1NC(=S)Nc1cccc3ccccc13)oc1ccccc12	15	21	15	6	13	·	·	·
CC[n+]1c(/C=C2\C=C(C)CC(C)(C)C2)sc2ccccc21	45*	-4	16	37	51*	39*	·	55*
S=C(NCCc1ccccc1)Nc1ccccc1Cl	26	34	30	2	41	·	·	·
CC1CC(C)(C)N2C(=O)C(=C(C#N)C#N)c3cccc1c32 (centres undefined)	71*	·	19	54*	70*	68*	43*	82*
O=C(/C=C/c1ccccn1)c1cc(Br)ccc1O	70*	29	18	72*	78*	62*	68*	75*
CCOC(=O)N1CCN(C(=O)CSCc2ccc(Br)cc2)CC1	17	14	24	11	19	·	·	·
CC1CCc2sc3nc(NCc4ccco4)n4ncnc4c3c2C1 (centres undefined)	41*	-4	3	18	51*	35*	·	56*
CN1C2CCC1/C(=C\c1ccccc1)C(=O)/C2=C\c1ccccc1	47*	-1	33	45*	53*	36*	23	55*
Cc1ccccc1OCC(=O)NC(=S)Nc1cccc2cc(O)ccc12	57*	13	29	25	63*	55*	·	49*
O=C(Cn1nc(Cl)nc1Cl)c1cc2ccccc2oc1=O	59*	-2	-29	57*	72*	53*	44*	69*
CCc1nc2ccccc2c(NC(=O)CN2CC(C)CC(C)C2)c1C (centres undefined)	-1	-1	4	-16	-11	·	·	·
Cc1ccc(NC(=S)NC(=O)C2CC2)cc1Cl	49*	10	38	30	61*	14	·	49*
SMILES	tim10-1 inh	NALP1 inh	NLRP3 yeast inh	TIM10 inh	tim23-1 inh	tim10-1 confirm	TIM10 conf	tim23-1 confirm
CC1CCc2c(sc(NC(=O)C3=COCCO3)c2C(N)=O)C1 (centres undefined)	13	·	9	16	21	·	·	·
Cc1nn(Cc2ccc(Cl)c(Cl)c2)c(C)c1NC(=O)c1noc2c1CCCCC2	8	·	-9	8	15	·	·	·
COC(=O)CCC(=O)c1oc2ccc(Br)cc2c1N	41*	5	12	44*	45	34*	31*	·
CC1CC2(CCCCC2)N2C(=O)C(=O)c3cccc1c32 (centres undefined)	42*	-4	4	29	69*	52*	·	79*
CC1CCN(CC(=O)Nc2ccc(S(=O)(=O)NC3CC3)cc2)CC1	7	·	3	-3	1	·	·	·
CC1CCCCC1NC(=O)c1cccc(S(=O)(=O)N2CCN(Cc3ccccc3)CC2)c1 (centres undefined)	29	·	12	20	19	·	·	·
CNCc1ccccc1Sc1cc(O)ccc1O	51*	56*	18	36	60*	47*	·	56*
O=C(Nc1ncc(Br)s1)C(Cc1ccccc1)n1cccc1 (centres undefined)	63*	-44	-5	58*	67*	54*	57*	54*
CCCNC(=S)N1CCN(c2nc(-c3ccc(C)cc3)cs2)CC1	13	-8	18	24	19	·	·	·
C#CCNC(=O)C1=C[C@@H](c2coc3ccccc3c2=O)C[C@@H](OCc2ccc(CO)cc2)O1	-1	8	11	8	8	·	·	·
CCOC(=O)CNc1c(-c2ccccc2)nc2ccc(Cl)cn12	40*	25	18	40*	51*	33*	2	51*
COc1ccc2c(c1)CC/C2=N\OC(=O)c1ccccc1C	43*	-5	37	73*	70*	31	87*	75*
CC(C)Oc1ccc(/C=C(\C#N)C(=O)NC2CC2)cc1	-6	·	26	-13	10	·	·	·
O=C(NC(=S)Nc1ccc(O)cc1)c1cncc(Br)c1	15	·	19	15	15	·	·	·
